Drawing on PubChem BioAssay (NCI), this text covers growth for nine molecules.

Some test systems named below: SK-MEL-2 melanoma; EKVX NSCLC; SN12C renal; UO-31 renal; ACHN renal; A498 renal; CCRF-CEM leukemia; MOLT-4 leukemia; SR leukemia; RPMI-8226 leukemia; OVCAR-8 ovarian; OVCAR-5 ovarian; OVCAR-4 ovarian; SK-OV-3 ovarian; IGROV1 ovarian; OVCAR-3 ovarian; HS 578T breast; NCI/ADR-RES ovarian; CAKI-1 renal.
What all share (assay): NCI-60 one-dose screen, 48 h (100 = growth as untreated, 0 = no growth, -100 = all killed)
Conditions in all cases: 10 µM unless noted

The structures appear in SMILES notation. This is part of a sample that, as a whole, favours compounds with a hit. Of some 83,000 tested, about 20% had one in any assay.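 Growth was measured after 48 h exposure to one concentration of compound in 96-well plates. Values under 10 count as active.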 Values without a mark were called inactive. Calls of active or inactive are those of the source.

As to `Cc1cc2c(cc1C)[n+](Cc1ccc3ccccc3n1)cn2Cc1ccc2ccccc2n1`, the growth in the test with SK-MEL-2 melanoma is -32% (active); with EKVX NSCLC, 39.6%; with SN12C renal it was 15.2%; with UO-31 renal, 53.2%; with ACHN renal it was 56.5%; with A498 renal, 17.1%. The growth was 15.1% in the test with CCRF-CEM leukemia; 7.97% (active) with MOLT-4 leukemia; -20.2% (active) in the test with SR leukemia; -30.7% (active) with RPMI-8226 leukemia; 6.48% (active) with OVCAR-8 ovarian; 23.6% with OVCAR-5 ovarian. Also, the growth in the test with OVCAR-4 ovarian is 8.38% (active); in the test with SK-OV-3 ovarian, 0.95% (active); in the test on IGROV1 ovarian it was -4.22% (active); in the test on OVCAR-3 ovarian, 3.63% (active); in the test on HS 578T breast it was 27.3%.

For the molecule `C[C@H](C(=O)N[C@@H](Cc1ccc(-c2ccccc2)cc1)C(=O)NC1CC(C)(C)NC(C)(C)C1)c1ccc(-c2ccccc2)c(F)c1`, the growth with SK-MEL-2 melanoma is -54.9% (active); in the test with EKVX NSCLC, -7.01% (active); in the test on SN12C renal, -50.7% (active); in the test with UO-31 renal, -85.5% (active); with ACHN renal, -86.9% (active); with A498 renal it was -4.66% (active). In addition, the growth was -20.9% (active) with CCRF-CEM leukemia; -42.4% (active) with MOLT-4 leukemia; -27.5% (active) with SR leukemia; -43.6% (active) with RPMI-8226 leukemia; -49.9% (active) with OVCAR-8 ovarian; -48.9% (active) with OVCAR-5 ovarian. The growth with OVCAR-4 ovarian is -27.4% (active); in the test on SK-OV-3 ovarian, -17.1% (active); in the test on IGROV1 ovarian, -36.8% (active); in the test with OVCAR-3 ovarian it was -92.1% (active); in the test on HS 578T breast, -31.6% (active); with NCI/ADR-RES ovarian, 60.4%.

With `COc1cnc2c(c1)C(=O)c1c-2n(CCCN2CCOCC2)c(=O)c2cc(F)ccc12`, the growth with SK-MEL-2 melanoma is 21.4%; with EKVX NSCLC, 17.7%; with SN12C renal it was 12.4%; in the test on UO-31 renal, -47.2% (active); in the test with ACHN renal it was -66.9% (active); in the test with A498 renal it was -24% (active). The growth in the test on CCRF-CEM leukemia was 1.77% (active); in the test on MOLT-4 leukemia it was -18.5% (active); with SR leukemia, 1.17% (active); with RPMI-8226 leukemia it was -19.2% (active); with OVCAR-8 ovarian, 0.87% (active); with OVCAR-5 ovarian, -13.2% (active). For the same molecule, the growth was 15.7% in the test on OVCAR-4 ovarian; -25.1% (active) in the test on SK-OV-3 ovarian; 12.2% with IGROV1 ovarian; -29.9% (active) in the test on OVCAR-3 ovarian; 12.5% in the test with HS 578T breast; 4.01% (active) with NCI/ADR-RES ovarian.

In the case of `Cc1ccc(/C=C(/C#N)n2nnc3ncccc32)cc1`, the growth in the test with SK-MEL-2 melanoma was 17.1%; in the test on EKVX NSCLC, 24.8%; in the test with SN12C renal, 8.6% (active); in the test with UO-31 renal, 24.3%; with ACHN renal it was 0.614% (active); with A498 renal, -7.36% (active). Also, the growth in the test with CCRF-CEM leukemia is 9.57% (active); with MOLT-4 leukemia, 11.8%; in the test with SR leukemia, 15.2%; in the test on RPMI-8226 leukemia it was 7.18% (active); in the test with OVCAR-8 ovarian it was -1.49% (active); with OVCAR-5 ovarian it was -20.3% (active). Moreover, the growth in the test on OVCAR-4 ovarian was 25.7%; in the test with SK-OV-3 ovarian, 14.2%; in the test on IGROV1 ovarian it was 19.3%; with OVCAR-3 ovarian, -15% (active); with HS 578T breast, 0.782% (active); in the test with NCI/ADR-RES ovarian, 2.09% (active).

`CC1CN(C2CCCCC2)C(=O)NC1=O` (stereo not given): the growth in the test on SK-MEL-2 melanoma is 100%; in the test on EKVX NSCLC, 110%; with SN12C renal it was 92.1%; in the test on UO-31 renal, 82%; in the test on CAKI-1 renal, 103%; in the test with A498 renal, 87.9%. In addition, the growth with CCRF-CEM leukemia was 106%; with MOLT-4 leukemia, 85%; in the test on SR leukemia it was 80.3%; with RPMI-8226 leukemia it was 111%; in the test with OVCAR-8 ovarian it was 104%; in the test with OVCAR-5 ovarian, 105%. In addition, the growth with OVCAR-4 ovarian is 116%; in the test with SK-OV-3 ovarian, 107%; in the test with IGROV1 ovarian, 110%; in the test on OVCAR-3 ovarian, 111%; in the test with HS 578T breast it was 110%; in the test with NCI/ADR-RES ovarian, 119%.

For `COc1cnc2c(c1)C(=O)c1c-2n(CCCN2CCNCC2)c(=O)c2cc(F)ccc12`, the growth in the test on SK-MEL-2 melanoma is -17.1% (active); with EKVX NSCLC, 18.7%; with SN12C renal, 7.67% (active); in the test on UO-31 renal it was -50.1% (active); in the test on ACHN renal, -78.1% (active); in the test with A498 renal, -25.7% (active). Also, the growth in the test with CCRF-CEM leukemia was -1.3% (active); in the test on MOLT-4 leukemia, -16.2% (active); in the test with SR leukemia, -13.1% (active); with RPMI-8226 leukemia it was -30.9% (active); with OVCAR-8 ovarian, 2.26% (active); in the test on OVCAR-5 ovarian, -0.468% (active). Besides, the growth is 23% in the test on OVCAR-4 ovarian; -12.7% (active) in the test on SK-OV-3 ovarian; 23% in the test with IGROV1 ovarian; 2.67% (active) in the test on OVCAR-3 ovarian; 38.6% in the test with HS 578T breast; 18.8% with NCI/ADR-RES ovarian.

In the case of `CSc1nc(N)c2c(n1)N(C)C=NS2(=O)=O`, the growth in the test on SK-MEL-2 melanoma is 123%; in the test on EKVX NSCLC, 113%; in the test on SN12C renal, 99.3%; in the test with UO-31 renal, 87.1%; in the test on ACHN renal, 99%; in the test with CAKI-1 renal, 98.2%. Besides, the growth was 94.4% in the test with CCRF-CEM leukemia; 107% with MOLT-4 leukemia; 102% in the test with SR leukemia; 103% in the test on RPMI-8226 leukemia; 102% in the test with OVCAR-8 ovarian; 93.7% in the test on OVCAR-5 ovarian. Further, the growth in the test with OVCAR-4 ovarian is 108%; with SK-OV-3 ovarian, 117%; in the test with IGROV1 ovarian, 119%; in the test with OVCAR-3 ovarian it was 122%; with HS 578T breast it was 118%; in the test on NCI/ADR-RES ovarian it was 103%.

For the molecule `OCc1n(Cc2ccc3ccccc3c2)cc[n+]1Cc1ccc2ccccc2c1`, the growth with SK-MEL-2 melanoma is 67.7%; in the test with EKVX NSCLC it was 83.3%; in the test with SN12C renal it was 41.7%; in the test on UO-31 renal, 83.5%; in the test with ACHN renal, 109%; in the test with A498 renal it was 72.7%. For the same molecule, the growth with CCRF-CEM leukemia is 34.2%; in the test on MOLT-4 leukemia, 47.5%; in the test on SR leukemia, 15.9%; with RPMI-8226 leukemia, 13.5%; with OVCAR-8 ovarian, 60.7%; in the test on OVCAR-4 ovarian it was 23.9%. Besides, the growth in the test on SK-OV-3 ovarian is 75.9%; in the test with IGROV1 ovarian, 21.9%; in the test with OVCAR-3 ovarian, 39.9%; in the test with HS 578T breast, 66.1%; in the test on NCI/ADR-RES ovarian it was 103%.

Consider `CCNCCCn1c2c(c3ccc(F)cc3c1=O)C(=O)c1cc(OC)cnc1-2`, for which the growth in the test with SK-MEL-2 melanoma was -3.1% (active); in the test with EKVX NSCLC, -14.4% (active); in the test with SN12C renal, 1.58% (active); in the test on UO-31 renal, -90.7% (active); with ACHN renal, -47.5% (active); in the test on A498 renal, -91.2% (active). Also, the growth is 1.07% (active) in the test with CCRF-CEM leukemia; -15.6% (active) in the test with MOLT-4 leukemia; -4.37% (active) in the test on SR leukemia; -25.7% (active) in the test on RPMI-8226 leukemia; -15.1% (active) in the test on OVCAR-8 ovarian; 3.24% (active) with OVCAR-5 ovarian. Moreover, the growth is -4.39% (active) with OVCAR-4 ovarian; -30.4% (active) with SK-OV-3 ovarian; 2.58% (active) in the test with IGROV1 ovarian; -16.9% (active) in the test on OVCAR-3 ovarian; 14.9% in the test with HS 578T breast; -29.4% (active) in the test with NCI/ADR-RES ovarian.
